# Compound activity (PubChem)
# APP transl inh – inhibitors of APP translation via 5'UTR reporter, primary screen, APP 5'UTR luciferase, SH-SY5Y cells; inhibition, % at 2 µM; 190,000 compounds, 0.82% hits; AID 1285, 2008; SH-SY5Y APP 5'UTR-luciferase reporter, luminescence;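 active means inhibition above a set limit, derived from the sample mean plus 3 SD, cut at about 45% in these data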
# aSyn UTR inh – MLPCN primary screen, SNCA 5' untranslated region. inhibition, % (tested at 7.5 µM). 300,000 compounds, 0.82% hits. AID 1813, 2009. alpha-synuclein 5'UTR reporter, inhibitor activity; in the data active means inhibition above about 60%;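 further: H4 neuroglioblastoma cells stably carrying SNCA 5'UTR luciferase fusion; 0% = DMSO wells and 100% = positive control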
# BaF3 tox – parental Ba/F3 cell viability inhibition, counter-screen for JAK2V617F inhibitor project, murine pro-B, CellTiter-Glo luminescence. CellTiter-Glo ATP luminescence. inhibition, % at 5.6 µM. 220,000 compounds, 1.1% hits. AID 1486, 2009;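 active means inhibition above a per-campaign cutoff, the mean inhibition of all tested compounds plus 3 SD, cut at about 27% in these data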;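 further: 0% = DMSO wells and 100% = JAK Inhibitor I control wells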
# Ba/F3 V617F tox – reduced viability of JAK2V617F-dependent Ba/F3 cells, primary screen, JAK2V617F inhibitor project, cell-based, Ba/F3 EpoR-JAK2V617F, luminescence; ATP luminescence; inhibition, % at 5.6 µM; 220,000 compounds, 1.1% hits;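 active means inhibition above the campaign mean plus 3 SD over all tested compounds, cut at about 24% in these data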;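 further: cytokine-independent growth of Ba/F3 cells driven by EpoR plus mutant JAK2; 0% = DMSO-treated cells and 100% = JAK inhibitor I control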
# IEC-6 cytotox – cytotoxicity in IEC-6 intestinal epithelial cells, primary screen, cytotoxicity control for KLF5 inhibitor project, cell-based, luminescence; IEC-6 cytotoxicity, luminescence viability; inhibition, % at 5 µM; 290,000 compounds, 0.78% hits; AID 1825, 2009;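 further: 0% = plate median of test compound wells and 100% = cytotoxic reference compound wells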
# KLF5 inhibitor – KLF5 expression inhibitors, primary screen, DLD-1 cells, luminescence; DLD-1 KLF5 promoter-luciferase reporter; inhibition, % at 5 µM; 290,000 compounds, 0.23% hits; AID 1700, 2009;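 active means inhibition above a per-plate limit of that plate's mean compound inhibition plus 3 SD, cut at about 60% in these data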;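 further: 0% = DMSO wells and 100% = LY294002 at 200 µM; higher means less KLF5 promoter-driven luciferase light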
# IEC-6 cytotox cf – cytotoxic compounds in IEC-6 epithelial cells, confirmation, cytotoxicity control, cell-based, luminescence. shares compounds with IEC-6 cytotox. IEC-6 rat intestinal epithelial viability. inhibition, % at 5 µM. 1,900 compounds, 63% hits. AID 1907, 2009;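 further: 0% = vehicle and 100% = reference cytotoxic drug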
# * hit, by the source's call; nt = no result shown. This is a sample that favours compounds with a hit; in the whole collection about 2.2% have one here. Unless noted, no stated cut-off is given here; in the data, active means inhibition above about 22%; inactive means the rest.
SMILES,APP transl inh,aSyn UTR inh,BaF3 tox,Ba/F3 V617F tox,IEC-6 cytotox,KLF5 inhibitor,IEC-6 cytotox cf
COC(=O)C/C(O)=C(/N=Nc1cccc(C(F)(F)F)c1)C(=O)OC,12.9,10.8,2.4,-1.1,5.0,-19.5,nt
CCCC(=O)Nc1ccc2c(c1)nc(CN1CCN(C(=O)OCC)CC1)n2CC,nt,-52.7,nt,nt,31.1*,48.8,17.7
S=c1nc[nH]c2nc[nH]c12,nt,66.6*,nt,nt,82.9*,46.7,69.3*
CCOc1ccccc1C1CC(=O)Nc2cc(OC)c(OC)c(OC)c21 (stereo not drawn),-5.3,26.8,1.8,-0.6,-4.3,-48.5,nt
Cc1ccc(S(=O)(=O)Nc2cccc(N(C)S(C)(=O)=O)c2)cc1[N+](=O)[O-],2.1,0.2,95.0*,96.9*,22.8*,-20.9,-9.1
O=C(O)CC/C(=N/NC(=O)CNC(=O)C(c1ccccc1)c1ccccc1)c1ccccc1,nt,4.9,2.4,5.2,1.0,-23.5,nt
CCC1CCCCN1S(=O)(=O)c1ccc(NC(=O)c2nc(S(C)(=O)=O)ncc2Cl)cc1 (stereo not drawn),nt,51.3,nt,nt,94.1*,8.4,21.5
Cn1cnc([N+](=O)[O-])c1NC(C)(C)C,-0.9,31.3,8.7,2.4,-0.6,-33.7,nt
CCC(=O)c1ccc(OCC(=O)OCC(=O)N2c3ccccc3NC(=O)C2(C)C)cc1,nt,-15.8,nt,nt,nt,nt,nt
O=C(N/N=C/c1ccc(O)cc1)c1[nH]c2ccc(Br)cc2c1-c1ccccc1,94.3*,7.6,71.0*,75.3*,82.9*,56.3,65.4*
Cc1ccc(C(=S)N2CCN(Cc3ccccc3)CC2)cc1,-21.3,7.3,0.7,-3.8,0.3,-31.7,nt
CCOc1ccccc1NC(=O)c1cccc(NC(=O)c2ccco2)c1,90.7*,-184.8,68.0*,81.9*,54.6*,45.1,51.8*
CNS(=O)(=O)c1cc(NC(=O)c2cncn2-c2ccccc2)ccc1C,nt,-2.6,nt,nt,-9.7,16.9,nt
O=C(COc1ccc(Cl)cc1Cl)Nc1c(-c2cccs2)nc2ccccn12,16.1,-26.0,6.2,0.1,0.6,-6.3,nt
COc1ccc(NC(=O)CS(=O)(=O)c2ccc(Br)cc2)cc1,nt,0.2,nt,nt,1.8,9.8,nt
CC(C(=O)N1CCc2ccccc21)N1CCN(Cc2ccc(Cl)cc2)CC1 (stereo not drawn),nt,16.6,nt,nt,1.6,-6.7,nt
CCCOc1ccccc1C1CC(=O)NC2=C1C(=O)CCC2 (stereo not drawn),21.4,32.1,27.8*,18.1,37.2*,-6.0,32.8*
CCc1nc(SCC(=O)N2CCCCC2)c2c(=O)n(C)c(=O)n(C)c2n1,nt,-11.6,nt,nt,-4.1,-16.8,nt
CCN(CC)CCNC(=O)C(=O)Nc1ccc(C(=O)OC)cc1,nt,15.0,-6.7,-1.4,-1.9,-6.2,nt
Cc1nn(C(=O)c2c(-c3ccccc3)noc2C)c(C)c1N=Nc1cc(C(F)(F)F)cc(C(F)(F)F)c1,nt,6.5,-2.9,-3.8,1.4,-14.7,nt
COc1cccc(OCCNC(=O)c2ccc(C)cc2)c1,nt,-25.1,nt,nt,-4.7,-28.3,nt
CSc1cccc(NC(=S)NC(=O)c2cccnc2)c1,nt,-8.6,nt,nt,1.3,-29.5,nt
CC(=O)N1c2ccc(C)cc2C(c2ccccc2)CC1C (stereo not drawn),nt,8.6,nt,nt,11.4,-8.7,nt
COc1ccc(C(=O)c2sc(Nc3ccccc3)nc2C)cc1,nt,-32.0,nt,nt,-2.5,-15.4,nt
COc1ccc2[nH]c3c(N4CCc5ccccc5C4)ncnc3c2c1,nt,43.3,78.0*,75.7*,77.2*,40.2,65.9*
SMILES,APP transl inh,aSyn UTR inh,BaF3 tox,Ba/F3 V617F tox,IEC-6 cytotox,KLF5 inhibitor,IEC-6 cytotox cf
Cc1cccc2cc(C#N)c(SCC(=O)N3CC(=O)Nc4ccccc43)nc12,96.2*,110.3*,88.7*,85.2*,92.9*,18.6,73.6*
Nc1ccc2nn(-c3ccccc3)nc2c1,-92.6,nt,0.9,-3.8,-1.9,-11.4,nt
O=C(CCc1nnc(C2CCCCC2)o1)N1CCN(Cc2ccccc2)CC1,1.3,11.7,2.2,-1.9,2.3,-21.7,nt
COc1ccccc1N1CCN(C(=O)c2ccc3[nH]c(C)c(C)c3c2)CC1,nt,71.7*,nt,nt,73.3*,58.4,57.0*
COc1ccc(OC(=O)C(C)N2C(=O)c3ccccc3C2=O)cc1 (stereo not drawn),nt,23.0,nt,nt,-3.1,-27.0,nt
COc1ccccc1-c1nnc(NC(=O)c2ccc(S(=O)(=O)N(C)CC3CCCO3)cc2)o1 (stereo not drawn),nt,20.0,nt,nt,12.1,49.1,nt
